High-throughput results: PubChem BioAssay, Broad Institute
aSyn UTR act: Activators via SNCA 5'UTR binding, MLPCN; 300,000 tested, 7.1% active; activity score, % (tested at 7.5 µM), hits read low; AID 1814; alpha-synuclein 5'UTR reporter, activators screen; in the data active = activity score below about -60%
Hits are given with their value; - = inactive. This is one part of a sample in which hits are shown more often than they occur.

SMILES | aSyn UTR act
CCCC(=O)Nc1nc2ccc(OCC)cc2s1 | -105
O=C(Nc1ccc(-c2nc3ccccc3s2)c(OC(=O)c2ccccc2)c1)c1ccccc1 | -175
CC(C)OC(=O)CSc1nc2c(cc1C#N)CCCCC2 | -166
Cc1ccsc1/C=N/Nc1ccc(F)cc1F | -176
O=C(Nc1nc(-c2ccccn2)cs1)C1CCCC1 | -97
Cc1ccc(C(=O)NC2CCCCC2)cc1 | -94
CS(=O)(=O)N1N=C(c2ccc(Cl)cc2)CC1c1cccs1 (stereo unspecified) | -177.8
CCOC(=O)c1ccc(NC(=O)c2nn(CC)cc2Br)cc1 | -94
COc1cccc(/C=N/N2CCN(c3ccccc3OC)CC2)c1 | -93
Cc1nc(NC(=O)c2cccc(-c3cc4ccccc4oc3=O)c2)ccc1Br | -81
O=C(Cn1nc(-c2ccccc2)c2ccccc2c1=O)Nc1ccccn1 | -66
COc1cccc(-c2nn(C)c3sc(C(=O)Nc4ccc5c(c4)OCCO5)cc23)c1 | -101
Cc1oncc1-c1csc(-c2ccccc2)n1 | -82
COc1ccc(-c2csc(NC(=O)c3cccc(S(=O)(=O)N4CCN(C)CC4)c3)n2)cc1 | -71.2
CNC(C)C#Cc1ccc2c(=O)c3ccccc3oc2c1 (stereo unspecified) | -244
O=C(N/N=C/c1cccs1)c1c[nH]c2ccccc12 | -157.6
CCn1cc(Cl)c(C(=O)Nc2ccc(OC)c(OC)c2)n1 | -65.8
N/C(=N\OC(=O)COc1ccc(Br)cc1Cl)c1cccnc1 | -154.5
COc1ccc2nc(N3CCC(C)CC3)c(C#N)cc2c1 | -175.2
CCOC(=O)c1ccc(NC(=O)c2ccccc2)cc1 | -252
COc1ccc(NC(=O)CSC2CCCCC2)cc1 | -158
COc1cc(C(c2c(C)[nH][nH]c2=O)c2c(C)[nH][nH]c2=O)ccc1OCc1ccc([N+](=O)[O-])cc1 | -146
CC(C)CNC(=O)C1CCN(Cc2ccc(OCc3ccccc3)cc2)CC1 | -95.0
COc1cc2[nH]c(-c3ccc(C)cc3)cc(=O)c2cc1OC | -75
O=C(Nc1ccc(Nc2ccccc2)cc1)c1ccc(Br)o1 | -128
SMILES | aSyn UTR act
CC1(C)CC(=O)C/C(=N/Nc2nc3ccccc3s2)C1 | -66.8
O=C(NC1CCCCC1)c1ccc2c(c1)OCO2 | -93
Brc1c(CSc2nc3ccccc3o2)nc2ncccn12 | -117.7
Cc1cccc(NC(=S)NC(=O)c2cccs2)n1 | -139.6
Cc1ccc(CSc2ncnc3c2cnn3-c2ccccc2)cc1 | -136.7
COc1ccc(C(=O)O/N=C(\N)c2ccc(OC)c(OC)c2)cc1 | -139
COc1cc(SC)ccc1C(=O)Nc1ccc(Cl)cn1 | -
COc1ccc(-c2csc(-c3cccnc3)n2)cc1C | -243
Cc1oc2ccc(O)cc2c1C(=O)c1ccc(Br)cc1 | -61.6
O=C(NNc1nc2cc3c(cc2s1)OCCO3)c1ccccc1 | -141
COc1ccc(-c2cc3cc(OC)c(OC)cc3c(C)n2)cc1 | -105
CCOc1ccc(NC(=O)Nc2ccon2)cc1 | -116.5
COc1ccc(CC(=O)Nc2ccc(-c3ccc4nnc(C)n4n3)cc2)cc1OC | -75.2
Clc1ccc(Nc2ncnc3c2cnn3-c2ccccc2)cc1 | -119
Oc1ccc(F)cc1-c1cc(-c2ccc3c(c2)OCCO3)n[nH]1 | -151
O=C(NCc1ccc2c(c1)OCO2)Nc1cccc(Cl)c1 | -127
Cc1nn(-c2nc3ccccc3[nH]2)c(N)c1-c1ccccc1 | -183
COc1cccc(NC(=O)COc2cc(O)c3c(c2)OC(C)(C)CC3=O)c1 | -87
O=C(Nc1ccc(F)cc1)c1c(Cl)nc2ccccn12 | -111
Cc1cc(NC(=O)Nc2ccc(C)c(C)c2)no1 | -123
O=S(=O)(c1ccccc1F)N1CCN(c2nc3ccccc3s2)CC1 | -115.5
O=C(NCc1cccs1)Nc1cccc(Cl)c1 | -120
Cc1ccc(-n2nnc(-c3cccnc3)n2)cc1 | -117
COCCNC(=O)C(=O)Nc1ccc(Br)cc1 | -103
Cc1ccc(C(=O)Nc2ccc(Nc3ccccc3)cc2)cc1C | -62
SMILES | aSyn UTR act
Cc1nc2ccc(NC(=O)N(C(C)C)C(C)C)cc2s1 | -90
O=c1c2c(nc3cc(-c4ccc(Br)cc4)[nH]n13)CCCC2 | -95
COc1ccc(C(C)NCCC(c2ccc(OC(C)C)cc2)c2ccccc2OC)cc1 (stereo unspecified) | -
CSc1nc(O)c(/C=C2\C=Nc3ccccc32)[nH]1 | -221
CC1SCC(NC(=O)c2ccc(Cl)cc2)CS1 (stereo unspecified) | -111
O=C(c1cc(COc2ccc(F)cc2Cl)on1)N1C[C@H]2CC[C@H]1C2 | -163.6
Cc1ccc(C(=O)Nc2ccc(OCc3ccccc3)cc2)s1 | -107
COc1ccccc1OCCNC(=O)c1ccc2c(c1)CCC2 | -138
CCc1ccccc1NC(=O)c1ccc([N+](=O)[O-])s1 | -68
